According to PubChem BioAssay (NCATS):
Inconclusive results are not listed. A call without a number means that no potency is given here. Active and inactive are the calls of the source. Calls follow the shape of the dose curve; as a rule, active = well fitted curve in the direction sought with a large enough effect; inconclusive = small, poorly fitted or top-dose-only effect, or another doubt; inactive = no such curve, though single readings can be large; an effect the other way counts as inactive or inconclusive. Where a SMILES comes first, the peptide text is derived from it. Bridges are numbered along the chain shown (N, C = ends).

Experiments:
[1] = target: Glutathione peroxidase 1 (Homo sapiens) (UniProt P07203); experiment: Primary qHTS Assay for Inhibitors of Recombinant Selenoprotein Glutathione Peroxidase 1 (GPX1) (AID 1845191); also: nearly all actives have a fitted effect of over 65% in size; also: potency is read from the fitted curve at half-maximal effect
Method in brief: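 GPX1 10 nM, GR 100 nM, GSH 1 mM, NADPH 0.5 mM, CHP 0.5 mM (final). 30-min cpd preincubation, RT. Ex340/Em450 read t=0, t=15 min.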

[2] = target: Phospholipid hydroperoxide glutathione peroxidase GPX4 (Homo sapiens) (UniProt P36969); experiment: Primary qHTS Assay for Inhibitors of Recombinant Selenoprotein Glutathione Peroxidase 4 (GPX4) (AID 1845192); also: nearly all actives have a fitted effect of over 65% in size; also: potency is read from the fitted curve at half-maximal effect
Method in brief: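 qHTS, GR-coupled: GPX4 200 nM + cpd 30 min RT → GSH 1 mM, NADPH 0.5 mM, GR 100 nM → CHP 0.5 mM start; fluor 340/450 at t0 and t15 min; no-enzyme wells as control.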

[3] = target: Luciferin 4-monooxygenase (Photinus pyralis) (UniProt P08659); experiment: Primary firefly luciferase (FLuc) qHTS assay for identification of artifact compounds. (AID 1845220); also: nearly all actives have a fitted effect of over 60% in size; also: potency is read from the fitted curve at half-maximal effect
Method in brief: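 Reaction readout was CCD-imaged luminescence, taken 5 min after adding 10 nM purified firefly enzyme to compound-treated wells holding 10 uM luciferin and ATP in pH 7.6 buffer.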

[4] = Primary fluorescence-based thiol-reactive (MSTI) qHTS assay for identification of artifact compounds. (AID 1845221); also: nearly all actives have a fitted effect of over 65% in size; also: potency is read from the fitted curve at half-maximal effect
Method in brief: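 Probe: MSTI 4 uM, PBS pH 7.4, 2% DMSO. Incubation 1 h, RT, light-protected. Readout fluorescence 525/598 nm.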

[5] = test system: Nanoluciferase (engineered Oplophorus gracilirostris luciferase); experiment: Primary Nanoluciferase (NLuc) qHTS assay for identification of artifact compounds. (AID 1845222);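 also: NLuc secreted into diluted conditioned medium of S16 cells; series mostly up to about 54 µM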
Method in brief: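 Concentration-response data were obtained by luminescence after 5 min with Nano-Glo substrate at 1:100. The enzyme was diluted S16 NLuc-expressing cell medium, preincubated with compound for 15 min at RT. Curves were fitted with a 4-parameter Hill model.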

Glutathione peroxidase 1 (Homo sapiens), sequence (P07203 whole entry, looked up): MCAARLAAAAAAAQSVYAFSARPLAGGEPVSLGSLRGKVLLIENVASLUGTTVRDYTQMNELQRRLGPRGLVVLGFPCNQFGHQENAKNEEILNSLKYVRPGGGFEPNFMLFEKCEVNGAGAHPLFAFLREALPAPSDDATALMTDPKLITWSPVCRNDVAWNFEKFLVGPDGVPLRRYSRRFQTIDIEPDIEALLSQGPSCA
Phospholipid hydroperoxide glutathione peroxidase GPX4 (Homo sapiens), sequence (P36969 whole entry, looked up): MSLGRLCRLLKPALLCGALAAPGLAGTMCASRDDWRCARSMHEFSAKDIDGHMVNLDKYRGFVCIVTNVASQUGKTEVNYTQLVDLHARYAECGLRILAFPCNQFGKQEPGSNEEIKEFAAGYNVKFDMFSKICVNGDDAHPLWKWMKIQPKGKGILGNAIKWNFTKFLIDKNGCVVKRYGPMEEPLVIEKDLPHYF

Compound	Potency [1]	Potency [2]	Potency [3]	Potency [4]	Potency [5]
CC(C)(C)CC(=O)OCC(=O)[C@@]12OC(C)(C)O[C@@H]1C[C@H]1[C@@H]3CCC4=CC(=O)C=C[C@]4(C)[C@@]3(F)[C@@H](O)C[C@@]12C	inactive	inactive			
CCCCc1cc2c(=O)c(C(=O)OC)c[nH]c2cc1OCc1ccccc1	inactive	inactive			
NCCCC[C@H](NC(=O)[C@@H]1CCCN1C(=O)[C@@H]1CSSC[C@H](NC(=O)CNC(=O)CNC(=O)CN)C(=O)N[C@@H](Cc2ccc(O)cc2)C(=O)N[C@@H](Cc2ccccc2)C(=O)N[C@@H](CCC(N)=O)C(=O)N[C@@H](CC(N)=O)C(=O)N1)C(=O)NCC(N)=O (H-GGGCYFQNCPKG-NH2; disulfide 4-9)	inactive	inactive			
CON=C1C[C@]2(C[C@@H]3C[C@@H](C/C=C(\C)C[C@@H](C)/C=C/C=C4\CO[C@@H]5[C@H](O)C(C)=C[C@@H](C(=O)O3)[C@]45O)O2)O[C@H](/C(C)=C/C(C)C)[C@H]1C	inactive	inactive			
CN(C(=O)CO)c1c(I)c(C(=O)NCC(O)CO)c(I)c(C(=O)NCC(O)CO)c1I (stereo not given)	inactive	inactive			
CO/N=C(\C(=O)N[C@@H]1C(=O)N2C(C(=O)OCOC(=O)C(C)(C)C)=C(/C=C\c3scnc3C)CS[C@H]12)c1csc(N)n1	4.53 µM (active)	14.1 µM (active)			
CCC(c1ccccc1)c1noc(CCN(CC)CC)n1 (stereo not given)	inactive	inactive			
CC#CCC(C)[C@H](O)/C=C/[C@@H]1[C@H]2c3cccc(CCCC(=O)O)c3O[C@H]2C[C@H]1O (stereo not given in full)	inactive	inactive			
CCCCCCCCCCCCCCCC(=O)OCCC1CCN(CCCN2c3ccccc3Sc3ccc(S(=O)(=O)N(C)C)cc32)CC1	inactive	inactive			
CN(C)Cc1ccccc1	inactive	inactive			
CC1(S(=O)(=O)O)CC(=O)c2ccccc2C1=O (stereo not given)	2.02 µM (active)	0.891 µM (active)			
CNC[C@@H]1CC[C@@H](N)[C@@H](O[C@H]2[C@H](O)[C@@H](O[C@H]3OC[C@](C)(O)[C@H](NC)[C@H]3O)[C@H](N)C[C@@H]2N)O1	inactive	inactive			
CCN1CCCC1CNC(=O)c1cc(S(=O)(=O)CC)ccc1OC (stereo not given)	inactive	inactive			
CC(=O)O[C@H]1CC[C@@]2(C)C(=CC[C@H]3[C@@H]4CC[C@H](C(C)=O)[C@@]4(C)CC[C@@H]32)C1	inactive	inactive			
CO[C@H]1[C@@H](O)[C@H](N)[C@@H](O[C@H]2O[C@H]([C@H](C)N)CC[C@H]2N)[C@H](O)[C@@H]1N(C)C(=O)CN	inactive	inactive			
Cc1[nH]cnc1C[C@H]1CCc2c(C)c3ccccc3n2C1=O	inactive	inactive			
COCC(=O)NC/C=C/c1ccc2ncnc(Nc3ccc(Oc4ccc(C)nc4)c(C)c3)c2c1	inactive	inactive	inactive	inactive	inactive

Compound	Potency [1]	Potency [2]	Potency [3]	Potency [4]	Potency [5]
COc1ccc(NC(=O)c2ccc(-c3ccc(C(=N)N)cc3C)cc2)cc1N1CCN(C)CC1	inactive	inactive	inactive	inactive	inactive
CN(C)CC1CCn2c(c(C3=C(c4cn(C)c5ccccc45)C(=O)NC3=O)c3ccccc32)C1 (stereo not given)	inactive	inactive	inactive	inactive	
CCN(CC)CCCS(=O)(=O)N[C@H](CCc1ccccc1)c1nc(Cc2ccc(Br)cc2)no1	inactive	inactive	inactive	inactive	inactive
Cc1cc(F)c(C(=O)Nc2cccc(-c3nncn3C(C)C)n2)cc1-n1cnc(C2CC2)c1	inactive	inactive	inactive	inactive	inactive
CS(=O)(=O)OCCCNCCCOS(C)(=O)=O	inactive	inactive			
C=CC(=O)Nc1cccc(Nc2nc(Nc3ccc(OCCOC)cc3)ncc2F)c1	inactive	inactive	inactive	4.74 µM (active)	inactive
COc1ccc(C(=O)Nc2ccccc2CCC2CCCCN2C)cc1 (stereo not given)	inactive	inactive			
OC(CN1CCCCC1)c1cc(-c2ccccc2)on1 (stereo not given)	inactive	inactive			
CN1CCN(CCCN2c3ccccc3Sc3ccccc32)CC1	inactive	inactive			
COc1ccc(CCNCC(O)COc2cccc(C)c2)cc1OC (stereo not given)	inactive	inactive			
O=C(O)c1ccc(N2C(=O)/C(=C/c3ccc(-c4ccc([N+](=O)[O-])cc4)o3)C=C2c2ccccc2)cc1	inactive	inactive	inactive	0.423 µM (active)	
CCC(C)C(C(=O)OCC[N+](C)(CC)CC)c1ccccc1 (stereo not given)	inactive	inactive			
O=C(Nc1ccc(N2C(=O)[C@@H]3[C@H](C2=O)[C@@H]2C=C[C@H]3C2)c(Cl)c1)c1ccccn1	inactive	inactive	19 µM (active)	inactive	inactive
CCCCC(=O)O	inactive	inactive			
NCCCNCCCCNC(=O)C(O)NC(=O)CCCCCCN=C(N)N (stereo not given)	inactive	inactive			
C=C1CC2C3CCC4=CC(=O)C=C[C@]4(C)[C@@]3(F)[C@@H](O)C[C@]2(C)[C@@]1(O)C(=O)COC(C)=O (stereo not given in full)	inactive	inactive			
CN1CC(O)c2cc(N=NC(N)=O)c(O)cc21 (stereo not given)	inactive	inactive			
